Assay results from the supplement of paper PMC10849652.
Of roughly 7,900 targets only a part is listed; those with a hit were picked by preference. About 0.6% of all pairs of compound and target were hits.

UniProt Q9NZC3, sequence (Q9NZC3 whole entry, looked up): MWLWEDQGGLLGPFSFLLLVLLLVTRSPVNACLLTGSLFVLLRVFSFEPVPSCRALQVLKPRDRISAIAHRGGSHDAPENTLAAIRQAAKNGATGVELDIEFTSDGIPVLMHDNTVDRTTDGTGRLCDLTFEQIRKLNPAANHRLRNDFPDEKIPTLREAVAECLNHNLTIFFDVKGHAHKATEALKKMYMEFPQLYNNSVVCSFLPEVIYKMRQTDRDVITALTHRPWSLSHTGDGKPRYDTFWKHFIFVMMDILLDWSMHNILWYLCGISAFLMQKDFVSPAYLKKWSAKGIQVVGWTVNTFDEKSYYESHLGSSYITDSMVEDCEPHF
UniProt P09211, sequence (P09211 whole entry, looked up): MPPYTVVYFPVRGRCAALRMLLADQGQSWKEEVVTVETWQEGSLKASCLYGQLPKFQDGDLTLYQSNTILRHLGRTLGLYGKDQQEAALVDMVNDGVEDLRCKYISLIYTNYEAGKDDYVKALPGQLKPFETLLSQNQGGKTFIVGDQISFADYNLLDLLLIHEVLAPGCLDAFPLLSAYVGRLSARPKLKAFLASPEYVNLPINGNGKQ
UniProt Q13547, sequence (Q13547 whole entry, looked up): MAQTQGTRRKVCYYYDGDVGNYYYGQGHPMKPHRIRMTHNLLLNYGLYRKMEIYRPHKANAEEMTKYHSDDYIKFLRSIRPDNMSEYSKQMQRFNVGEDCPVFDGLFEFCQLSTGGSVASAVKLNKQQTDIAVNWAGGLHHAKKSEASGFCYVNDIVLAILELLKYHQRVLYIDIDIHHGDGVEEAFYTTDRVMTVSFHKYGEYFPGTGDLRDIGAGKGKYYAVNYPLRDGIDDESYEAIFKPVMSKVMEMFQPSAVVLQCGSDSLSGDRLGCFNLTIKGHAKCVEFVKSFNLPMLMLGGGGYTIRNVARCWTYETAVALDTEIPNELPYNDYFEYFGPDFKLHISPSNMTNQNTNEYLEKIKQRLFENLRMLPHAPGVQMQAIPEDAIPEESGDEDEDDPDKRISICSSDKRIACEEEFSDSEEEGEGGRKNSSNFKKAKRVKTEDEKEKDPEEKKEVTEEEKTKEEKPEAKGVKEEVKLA
UniProt Q8NCW6, sequence (Q8NCW6 whole entry, looked up): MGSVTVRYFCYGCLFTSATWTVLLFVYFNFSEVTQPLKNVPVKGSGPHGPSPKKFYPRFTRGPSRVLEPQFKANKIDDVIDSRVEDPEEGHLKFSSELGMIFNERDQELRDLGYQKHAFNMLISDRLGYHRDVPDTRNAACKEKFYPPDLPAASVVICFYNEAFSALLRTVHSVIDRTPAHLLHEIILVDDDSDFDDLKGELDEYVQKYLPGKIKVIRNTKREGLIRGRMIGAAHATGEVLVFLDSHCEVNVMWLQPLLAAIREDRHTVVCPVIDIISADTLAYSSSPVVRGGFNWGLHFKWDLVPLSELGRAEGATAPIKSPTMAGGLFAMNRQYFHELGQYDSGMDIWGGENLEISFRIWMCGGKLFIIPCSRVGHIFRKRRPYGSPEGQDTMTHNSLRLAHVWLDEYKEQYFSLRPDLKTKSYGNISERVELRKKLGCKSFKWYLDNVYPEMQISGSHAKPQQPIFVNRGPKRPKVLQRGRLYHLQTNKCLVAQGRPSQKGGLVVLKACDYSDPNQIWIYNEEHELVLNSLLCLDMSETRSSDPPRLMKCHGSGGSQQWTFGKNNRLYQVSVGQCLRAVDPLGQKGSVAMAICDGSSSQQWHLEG
UniProt P15260, sequence (P15260 whole entry, looked up): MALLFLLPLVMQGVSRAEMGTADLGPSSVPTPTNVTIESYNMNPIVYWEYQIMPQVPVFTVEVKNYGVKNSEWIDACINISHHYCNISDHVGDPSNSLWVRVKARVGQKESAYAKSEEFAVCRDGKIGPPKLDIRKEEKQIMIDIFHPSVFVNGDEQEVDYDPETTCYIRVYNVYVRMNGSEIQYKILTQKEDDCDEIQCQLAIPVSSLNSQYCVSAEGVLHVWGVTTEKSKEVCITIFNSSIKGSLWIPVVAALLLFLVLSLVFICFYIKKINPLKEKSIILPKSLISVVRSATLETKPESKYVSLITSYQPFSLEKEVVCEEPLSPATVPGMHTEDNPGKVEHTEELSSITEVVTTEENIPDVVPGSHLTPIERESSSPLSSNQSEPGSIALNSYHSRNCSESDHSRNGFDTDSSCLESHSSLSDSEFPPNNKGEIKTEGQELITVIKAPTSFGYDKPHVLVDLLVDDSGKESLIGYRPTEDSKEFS
UniProt O60725, sequence (O60725 whole entry, looked up): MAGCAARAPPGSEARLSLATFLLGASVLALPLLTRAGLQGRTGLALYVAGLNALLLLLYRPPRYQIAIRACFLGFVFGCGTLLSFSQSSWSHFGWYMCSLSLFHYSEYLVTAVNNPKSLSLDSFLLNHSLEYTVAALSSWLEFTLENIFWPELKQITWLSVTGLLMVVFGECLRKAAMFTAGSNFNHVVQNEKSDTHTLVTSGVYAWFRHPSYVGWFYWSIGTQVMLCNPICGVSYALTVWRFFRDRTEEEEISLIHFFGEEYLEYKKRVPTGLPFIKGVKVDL
UniProt Q9H0R8, sequence (Q9H0R8 whole entry, looked up): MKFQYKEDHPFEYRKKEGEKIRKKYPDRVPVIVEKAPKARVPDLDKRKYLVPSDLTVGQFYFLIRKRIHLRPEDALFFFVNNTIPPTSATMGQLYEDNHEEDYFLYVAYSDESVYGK
UniProt P29083, sequence (P29083 whole entry, looked up): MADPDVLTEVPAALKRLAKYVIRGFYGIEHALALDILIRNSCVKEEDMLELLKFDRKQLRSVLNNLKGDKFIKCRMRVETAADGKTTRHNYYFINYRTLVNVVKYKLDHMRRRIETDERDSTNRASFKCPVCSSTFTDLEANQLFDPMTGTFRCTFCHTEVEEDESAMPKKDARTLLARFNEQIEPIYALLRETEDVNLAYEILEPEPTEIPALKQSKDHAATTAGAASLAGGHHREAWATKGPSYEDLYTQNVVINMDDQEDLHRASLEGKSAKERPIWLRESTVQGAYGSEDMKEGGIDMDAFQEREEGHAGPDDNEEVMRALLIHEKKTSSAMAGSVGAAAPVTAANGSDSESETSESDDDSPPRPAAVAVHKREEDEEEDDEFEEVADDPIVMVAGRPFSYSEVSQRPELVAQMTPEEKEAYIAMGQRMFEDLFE
UniProt Q5JWF2, sequence (Q5JWF2 whole entry, looked up): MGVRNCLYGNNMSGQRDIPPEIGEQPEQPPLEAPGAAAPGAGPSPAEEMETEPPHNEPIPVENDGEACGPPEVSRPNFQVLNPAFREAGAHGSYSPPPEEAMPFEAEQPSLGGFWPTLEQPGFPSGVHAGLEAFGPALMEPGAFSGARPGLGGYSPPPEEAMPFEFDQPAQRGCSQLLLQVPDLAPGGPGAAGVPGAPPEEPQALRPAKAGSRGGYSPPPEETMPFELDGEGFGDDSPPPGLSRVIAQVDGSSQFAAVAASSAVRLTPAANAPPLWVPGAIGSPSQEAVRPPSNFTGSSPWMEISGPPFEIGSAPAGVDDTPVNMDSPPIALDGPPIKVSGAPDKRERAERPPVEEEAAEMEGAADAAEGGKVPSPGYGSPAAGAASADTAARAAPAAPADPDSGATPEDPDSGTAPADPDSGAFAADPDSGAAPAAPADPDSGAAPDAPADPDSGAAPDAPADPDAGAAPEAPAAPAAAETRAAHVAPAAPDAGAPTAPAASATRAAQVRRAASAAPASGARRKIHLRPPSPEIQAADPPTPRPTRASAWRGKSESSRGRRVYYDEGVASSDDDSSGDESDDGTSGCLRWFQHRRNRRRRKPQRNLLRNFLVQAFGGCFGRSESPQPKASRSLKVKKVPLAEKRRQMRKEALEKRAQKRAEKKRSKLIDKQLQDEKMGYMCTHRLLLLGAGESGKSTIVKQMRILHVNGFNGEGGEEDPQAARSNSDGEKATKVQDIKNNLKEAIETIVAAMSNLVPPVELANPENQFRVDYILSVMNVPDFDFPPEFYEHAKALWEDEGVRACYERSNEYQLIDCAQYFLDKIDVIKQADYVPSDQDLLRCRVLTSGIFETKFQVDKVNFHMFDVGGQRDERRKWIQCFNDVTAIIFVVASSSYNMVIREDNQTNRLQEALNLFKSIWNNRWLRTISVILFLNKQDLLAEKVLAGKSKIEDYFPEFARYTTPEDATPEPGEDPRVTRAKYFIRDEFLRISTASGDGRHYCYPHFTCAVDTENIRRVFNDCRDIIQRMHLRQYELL
UniProt Q53R41, sequence (Q53R41 whole entry, looked up): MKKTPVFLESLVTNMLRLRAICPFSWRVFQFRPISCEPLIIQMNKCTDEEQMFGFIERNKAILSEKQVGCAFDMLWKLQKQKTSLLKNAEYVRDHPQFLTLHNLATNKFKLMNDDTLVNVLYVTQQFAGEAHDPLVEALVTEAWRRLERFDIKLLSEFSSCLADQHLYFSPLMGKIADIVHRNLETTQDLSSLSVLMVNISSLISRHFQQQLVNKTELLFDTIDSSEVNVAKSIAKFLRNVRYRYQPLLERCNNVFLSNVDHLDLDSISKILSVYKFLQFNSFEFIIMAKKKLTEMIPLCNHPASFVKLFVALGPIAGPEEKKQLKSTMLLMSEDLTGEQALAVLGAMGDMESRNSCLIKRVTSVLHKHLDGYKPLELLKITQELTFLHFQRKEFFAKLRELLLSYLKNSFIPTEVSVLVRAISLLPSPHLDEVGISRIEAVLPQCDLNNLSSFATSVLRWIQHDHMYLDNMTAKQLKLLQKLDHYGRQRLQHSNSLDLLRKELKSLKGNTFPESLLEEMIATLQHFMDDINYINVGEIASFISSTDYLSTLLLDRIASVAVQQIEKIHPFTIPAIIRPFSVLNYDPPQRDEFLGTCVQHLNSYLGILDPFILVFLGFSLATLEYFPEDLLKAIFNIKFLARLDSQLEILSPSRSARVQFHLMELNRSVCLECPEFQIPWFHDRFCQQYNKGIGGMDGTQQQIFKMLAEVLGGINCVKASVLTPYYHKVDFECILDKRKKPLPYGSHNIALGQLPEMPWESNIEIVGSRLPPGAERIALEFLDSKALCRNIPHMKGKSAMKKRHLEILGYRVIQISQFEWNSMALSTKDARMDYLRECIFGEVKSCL
UniProt P05114, sequence (P05114 whole entry, looked up): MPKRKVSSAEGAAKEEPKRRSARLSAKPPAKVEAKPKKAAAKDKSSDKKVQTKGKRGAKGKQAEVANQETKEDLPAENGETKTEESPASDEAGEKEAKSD

Each target was assayed with c1cn2cc(-c3ccc4cn[nH]c4c3)nc(Nc3ccc(N4CCOCC4)cc3)c2n1 [entospletinib] (assay: log2 fold change, soluble protein after heating vs DMSO (PISA); higher = thermal stabilisation; K562 cells, 10 uM, 30 min; active = over 0.2 and 3.5 SD of the protein, either way, in both replicates (recomputed)).
How it was run: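 Values are thermal stability changes relative to control samples and are taken from duplicates. They are stated as log2 fold changes. Before quantification by TMTpro 16plex LC-MS/MS with equalised channel sums, K562 cells at 2×10^6 cells/mL were treated with 10 μM compound for 30 min, heated in aliquots for 3 min across 48°C-58°C, pooled, extracted in PBS with 0.5% NP-40 at 4°C, and centrifuged at 21,000xg for 90 min to give the soluble supernatant.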
In the case of HMGCR isoform 3 (UniProt P04035), the log2 fold change is reported as -0.29 (inactive). HAUS4 (UniProt Q9H6D7) was tested, and the log2 fold change was 0.147 (inactive). With GOLGA8R (UniProt I6L899) the log2 fold change was -0.056 (inactive). In the case of GBE1 (UniProt Q04446), the log2 fold change is reported as 0.039 (inactive). With FYB1 isoform 3 (UniProt O15117) the log2 fold change was 0.036 (inactive). In the case of HMGN1 (UniProt P05114), the log2 fold change is reported as 0.089 (inactive). With FUT8 (UniProt Q9BYC5) the log2 fold change was -0.048 (inactive). With H1FX (UniProt Q92522) the log2 fold change was 0.02 (inactive). For GMEB2 (UniProt Q9UKD1), the log2 fold change was 0.072 (inactive). For IFITM3 (UniProt Q01628), the log2 fold change was 0.034 (inactive). In the case of H3-3A (UniProt P84243), the log2 fold change is reported as -0.131 (inactive). For HSPA8 (UniProt E9PN89), the log2 fold change was 0.099 (inactive). With GYG1 (UniProt P46976) the log2 fold change was 0.643 (active). With HNRNPUL1 (UniProt M0R247) the log2 fold change was -0.056 (inactive). For GTF2E1 (UniProt P29083), the log2 fold change was -0.048 (inactive). HSPA8 (UniProt P11142) was tested, and the log2 fold change was 0.043 (inactive). In the case of GATA1 (UniProt P15976), the log2 fold change is reported as 0.102 (inactive). In the case of GALNT11 (UniProt Q8NCW6), the log2 fold change is reported as -0.159 (inactive). For GLCCI1 (UniProt Q86VQ1), the log2 fold change was 0.007 (inactive). GSTP1 (UniProt P09211) was tested, and the log2 fold change was -0.03 (inactive). IFNGR1 (UniProt P15260) was tested, and the log2 fold change was -0.019 (inactive). In the case of GSTT1 (UniProt P30711), the log2 fold change is reported as 0.013 (inactive). In the case of GABARAPL1 isoform 2 (UniProt Q9H0R8), the log2 fold change is reported as -0.041 (inactive). With FDPS (UniProt P14324) the log2 fold change was -0.007 (inactive). With FASTKD1 (UniProt Q53R41) the log2 fold change was -0.11 (inactive). With GDE1 (UniProt Q9NZC3) the log2 fold change was 0 (inactive). With HNRNPK isoform 3 (UniProt P61978) the log2 fold change was 0.003 (inactive). HSD17B12 (UniProt Q53GQ0) was tested, and the log2 fold change was -0.015 (inactive). In the case of GLB1 (UniProt P16278), the log2 fold change is reported as 0.022 (inactive). In the case of HDAC1 (UniProt Q13547), the log2 fold change is reported as -0.014 (inactive). GNAS (UniProt Q5JWF2) was tested, and the log2 fold change was 0.052 (inactive). In the case of GID4 (UniProt Q8IVV7), the log2 fold change is reported as -0.021 (inactive). For ICMT (UniProt O60725), the log2 fold change was 0.303 (inactive). GEMIN2 (UniProt O14893) was tested, and the log2 fold change was 0.002 (inactive). In the case of HIC2 (UniProt Q96JB3), the log2 fold change is reported as 0.129 (inactive). HSPA8 (UniProt E9PK54) was tested, and the log2 fold change was -0.212 (inactive). In the case of HRAS (UniProt P01112), the log2 fold change is reported as 0.027 (inactive). GLS isoform 3 (UniProt O94925) was tested, and the log2 fold change was -0.055 (inactive). With GALNT1 (UniProt Q10472) the log2 fold change was 0.01 (inactive).
